Shown are actives, neighbours in structure and some others; about 2.4% of the full set was active somewhere.
Cruzain Triton = qHTS Assay for Promiscuous and Specific Inhibitors of Cruzain (with detergent). purified cruzain, Z-FR-AMC fluorescence, 0.01% Triton. Potency, µM, usual class: inhibitors. 0.43% of 200,000 active. AID 1478, 2009; note: nearly all actives have a fitted effect of over 40% in size
Target sequence (P25779 123-467 limits assumed): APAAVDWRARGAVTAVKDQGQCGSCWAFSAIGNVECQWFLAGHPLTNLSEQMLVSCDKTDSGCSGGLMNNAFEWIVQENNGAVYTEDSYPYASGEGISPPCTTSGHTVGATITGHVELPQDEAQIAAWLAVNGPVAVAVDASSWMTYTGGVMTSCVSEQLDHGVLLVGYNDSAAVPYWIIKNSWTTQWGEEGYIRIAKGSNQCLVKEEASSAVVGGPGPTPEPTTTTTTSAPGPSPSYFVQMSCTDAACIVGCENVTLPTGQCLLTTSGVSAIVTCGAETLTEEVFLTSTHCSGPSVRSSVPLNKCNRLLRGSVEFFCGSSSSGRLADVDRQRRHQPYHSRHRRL
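Read-out: AMC fluorescence (360 nm excitation, 450 nm emission), four reads over 2 min, first-to-third difference used. Conditions: cruzain 1.5 nM, Z-FR-AMC 2 uM, pH 5.5 acetate, 5 mM DTT, 0.01% Triton X-100.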
Cruzain noTriton = qHTS Assay for Promiscuous and Specific Inhibitors of Cruzain (without detergent) | Cruzipain (Trypanosoma cruzi), P25779 | purified cruzain, Z-FR-AMC fluorescence, no detergent | Potency, µM, most hits filed as inhibitors | 2.3% of 200,000 active; note: nearly all actives have a fitted effect of over 40% in size
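Purified cruzain at 1.5 nM, pre-incubated 15 min with compound at room temperature in 100 mM sodium acetate pH 5.5, 5 mM DTT, 0.00005% Triton X-100. Reaction started with 2 uM Z-FR-AMC; AMC fluorescence increase over 60 s gives rate.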
Hits are given with their value; n = inactive; u = inconclusive; ! = repeats disagree. Calls come from the whole dose curve; as a rule, active = well fitted curve in the direction sought with a large enough effect; inconclusive = small, poorly fitted or top-dose-only effect, or another doubt; inactive = no such curve, though single readings can be large; an effect the other way counts as inactive or inconclusive.

SMILES	Cruzain Triton	Cruzain noTriton
CC(C(=O)Nc1cc(C(F)(F)F)ccc1Cl)n1nnc2sc3c(c2c1=O)CCCC3 (stereo not drawn)	n	n
Cc1ccc(OCCCCn2nnc3sc4c(c3c2=O)CCC(C)C4)cc1 (stereo not drawn)	n	n
COc1ccccc1NS(=O)(=O)c1cccc(C(=O)N/N=C/c2ccc3c(c2)OCCO3)c1	n	u
O=C(Nc1ccccc1)c1ccc(Nc2c([N+](=O)[O-])cc([N+](=O)[O-])c3ccccc23)cc1	n	10µM
COCCN(CCOC)S(=O)(=O)c1ccc(C(=O)Nc2sc3c(c2C(N)=O)CCCC3)cc1	n	n
COC(=O)c1ccc(NC(=O)c2cc3cc4ccc(OC)c(Cl)c4nc3s2)cc1	n	n
O=C(CSc1ccc2ccccc2c1Br)Nc1cccc(S(=O)(=O)NC2=NCCCCC2)c1	n	20µM
COc1ccc(/C=N/NC(=O)c2ccccc2Cl)cc1CSc1nc2ccccc2s1	n	15.8µM
CCOc1ccc2nc(NC3=NCN(Cc4ccco4)CN3)nc(C)c2c1	n	n
O=C(Nc1ncccc1O)c1cccc(S(=O)(=O)N2CCc3ccccc32)c1	n	n
Cc1cccc2sc(NC(=O)c3cccc(S(=O)(=O)N4CCc5ccccc54)c3)nc12	n	10µM
Cc1ccc(NC(=O)Cn2c(=O)oc3cc(S(=O)(=O)N4CCCCC4)ccc32)c(Cl)c1	n	n
COc1cc(C(CC(=O)NCc2ccccc2Cl)N2Cc3ccccc3C2=O)cc(OC)c1OC (stereo not drawn)	u	16µM
CCN1C(=O)CC(C(=O)Nc2ccc(OC)cc2)SC1=Nc1ccc(C)c(C)c1 (stereo not drawn)	n	n
COC(=O)c1ccc(CSc2nnc(C)s2)cc1	n	n
O=C(CNC(=O)C1CCCCC1)Nc1ccccc1	n	n
COc1cccc(N2CCN(C(=O)c3c4c(nc5ccccc35)C(=O)N(C3CCCCC3)C4)CC2)c1	n	n
COc1cccc(C(=O)CC2(O)C(=O)N(Cc3ccccc3)c3ccccc32)c1 (stereo not drawn)	n	n
CCCC(=O)Nc1cc(-c2nc3cccnc3s2)ccc1C	n	n
N#Cc1c(C(F)(F)F)cc(-c2cccs2)nc1SCc1cccnc1	32µM	u
Cc1ccc(CNC(=O)Cn2ccn(-c3ccc(F)cc3)c(=O)c2=O)cc1	n	n
Cc1nn(CC(=O)Nc2ccc(OC(F)(F)F)cc2)c(=O)c2c(C)n(-c3ccc(Cl)cc3)nc12	n	n
COc1ccc(C=Nc2cccc3c(=O)[nH][nH]c(=O)c23)c2ccccc12	n	32µM
CC(C)(C)OC(=O)N1CCC(c2c(C(=O)NCc3ccc4c(c3)OCO4)cnn2-c2ccc(F)cc2F)CC1	n	n
Cc1cc(NC(=O)c2ccc3nc(-c4ccccc4)c(-c4ccccc4)nc3c2)no1	n	n
SMILES	Cruzain Triton	Cruzain noTriton
CC(C)CCn1c(=O)c2cccnc2n(CC(=O)Nc2ccccc2)c1=O	n	n
Cc1ccc(NC(=O)Cn2c(-c3nonc3N)nc3ccccc32)cc1C	7.1µM	4µM
C=Cc1ccc(CN2C(=O)c3ccccc3Sc3ccc(C(=O)OCc4ccco4)cc32)cc1	n	13µM
O=C(NCCc1nc2ccccc2[nH]1)c1ccc(F)cc1	u	1.26µM
Cc1ccccc1Nc1sc(C(=O)c2ccccc2)c(N)c1S(C)(=O)=O	n	n
N#C/C(=C\NC(=S)c1ccncc1)c1nc2ccccc2s1	n	n
COc1ccc(OC)c(Nc2nc(C3CC3)nc3c2nnn3Cc2ccccc2)c1	n	n
O=C(c1cc(C(=O)NCc2ccccc2)c(=O)n(Cc2ccccc2)c1)c1cc(Cl)ccc1O	n	u
O=C(NCc1ccc(F)cc1)c1c(O)nc2ccccn2c1=O	n	n
CCCOc1ccc(NC(=O)C2CC(=O)N/C(=N/N=C(C)/C=C/c3ccc(N(C)C)cc3)S2)cc1 (stereo not drawn)	n	25µM
COc1ccc(OC)c(-n2nnc(-c3nc(-c4ccc5c(c4)OCO5)no3)c2C)c1	n	n
Cc1c2cnn(-c3ccccc3)c(=O)c2c(C)n1CCCC(=O)Nc1cccc(F)c1	n	n
CCOC(=O)c1ccccc1NC(=O)c1cc2ccc3cccnc3c2[nH]1	n	n
Cc1ccc(C)c(NS(=O)(=O)c2ccc3c(c2)Cc2cc(S(=O)(=O)Nc4cc(C)ccc4C)ccc2-3)c1	n	7.9µM
CC(=O)c1cc(-c2ccccc2)n(CC(=O)NC2CCCCCC2)c1C	n	n
O=C(Nc1cccc(Cl)c1)c1c(NC(=O)C(F)(F)F)sc2c1CCCC2	25µM	u
O=C(COc1ccc(F)cc1)NC1CC(=O)N(c2ccc3c(c2)OCCO3)C1 (stereo not drawn)	n	n
CCCN(CCC)c1nc(N)c(C#N)c(CC#N)c1C#N	n	n
COc1ccc(/C=C/C(=O)Oc2ccc(/C=N\NC(=O)c3ccc(F)cc3)cc2)cc1	n	7.94µM
CC(Oc1ccc(Cl)cc1Cl)C(=O)Nc1ccc(S(=O)(=O)Nc2cnc3ccccc3n2)cc1 (stereo not drawn)	22µM	n
CC(=O)c1ccc(NC(=O)C(=O)c2cn(CC(=O)N3CCCCC3)c3ccccc23)cc1	n	10µM
CCN(CC)CCCC(C)n1c(-c2ccccc2)nc2c(N(CCOC)CCOC)nc(C)nc21 (stereo not drawn)	n	n
COCCCN(C(C)=O)c1nc(-c2ccccc2)cs1	n	n
Cc1ccc(-c2csc3ncnc(SCC(=O)c4ccc5c(c4)OCCO5)c23)cc1	n	10µM
Cc1ccc(C)c(Cn2c(=O)n(-c3ccc(F)cc3)c(=O)c3sc4ccccc4c32)c1	n	n
SMILES	Cruzain Triton	Cruzain noTriton
CC(=O)C1=C(C)NC(SCC(=O)c2ccc(Cl)cc2)=C(C#N)C1c1ccco1 (stereo not drawn)	n	n
CCCCn1c2ccc(F)cc2c2nnc(SCCN(CC)CC)nc21	15.8µM	20µM
CCN(CC)c1ccc2cc(-c3nc4sc5c(c4c(=O)[nH]3)CCC(C(C)(C)C)C5)c(=O)oc2c1 (stereo not drawn)	n	n
O=C(c1cc(C(=O)NCc2ccccc2)c(=O)n(Cc2ccccc2)c1)c1cc(Br)ccc1O	n	4µM
Cc1cc(NC(=O)c2cc(-c3ccc(C)s3)nc3ccccc23)no1	n	n
CCOC(=O)Cn1c(=O)n(CC2CCCO2)c2nc(-c3ccc(C)cc3)nc(C(N)=O)c21 (stereo not drawn)	n	u
CC(C)CC(=O)Nc1nnc(S(=O)(=O)N(CC(C)C)c2ccccc2)s1	n	n
O=c1c2c(n3nnnc3n1Cc1ccccc1)-c1ccccc1CC21CCCC1	n	25.1µM
CCOc1ccc2nc(N3CCCC(C(=O)Nc4ccc(OC)c(Cl)c4)C3)sc2c1 (stereo not drawn)	n	n
COc1ccc(N2CSC3=C(C#N)C(c4ccc(OC)c(OC)c4)CC(=O)N3C2)c(OC)c1 (stereo not drawn)	n	n
COc1ccc(C2NCCc3c2[nH]c2ccccc32)cc1CSc1nc2ccccc2s1 (stereo not drawn)	n	25µM
